Among the data in PubChem BioAssay AID504467 (National Center for Advancing Translational Sciences (NCATS), 2011) are Potency values, retold here.

Screen size: about 330,000 compounds; about 7,700 (2.3%) were called active. Entries that show only a call come without a potency. Not shown: some 26% with an inconclusive outcome. Calls come from the whole dose curve; as a rule, active = well fitted inhibition curve with a large enough effect; inconclusive = small, poorly fitted or top-dose-only effect, or effect the other way; inactive = flat fitted curve, though single readings scatter. Many of the other results were omitted from the sample, so actives are more common in it than they were.
Potency is the fitted concentration of half-maximal effect.

The assay is described as follows: qHTS screen for small molecules that inhibit ELG1-dependent DNA repair in human embryonic kidney (HEK293T) cells expressing luciferase-tagged ELG1. Note: nearly all actives have a fitted effect of over 55% in size. The settings on record: HEK293T ELG1-luciferase reporter, luminescence, 16 h, DNA damage induced by 5-fluorouridine; series mostly up to 46.1 µM. In short, it runs like this: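 DMSO vehicle served as the neutral condition. Each well held 2,000 cells given 5-fluorouridine plus compound; after 16 hr at 37 °C/5% CO2, ONE-Glo was added and luciferase measured 30 min later.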
In general terms: Quantitative high-throughput screening tests each substance at several concentrations.
Take `O=C(COC(=O)c1ccc([N+](=O)[O-])o1)NC12CC3CC(CC(C3)C1)C2`: the Potency result was “inactive”.
As to `CC(=O)Nc1ccc(S(=O)(=O)Nc2nc(-c3ccc(C(C)(C)C)cc3)cs2)cc1`, the Potency result is “inactive”.
In the case of `O=c1oc(-c2ccccc2NS(=O)(=O)c2ccc(Cl)cc2)nc2ccccc12` it was 14.6 µM (active); in that of `CN(C)CCCNC(=O)c1ccc2[nH]c3ccccc3c2c1`, “inactive”.
Consider `COc1ccc(-c2nnc(SCC(=O)NC3CCCCC3)o2)cc1OC`, for which the Potency entry is “inactive”.
In the case of `COc1cc(OC)c(N2CC(C(=O)Nc3cc(Cl)ccc3N3CCOCC3)CC2=O)cc1Cl` (stereo not drawn) it was “inactive”; in that of `CNC[C@H](CC1CCCCC1)NC[C@H](NCCC1CCCC1)[C@H](C)O`, “inactive”; in that of `CCCn1c(SCC(=O)N2CCc3ccccc32)nnc1-c1ccncc1`, “inactive”.
With `CCOC(=O)c1ccc(Nc2cc(C)nc3nc(C)nn23)cc1`, the Potency result is “inactive”.
Take `CC1CCCCC1NC(=O)NC(=O)COC(=O)C1=NN(c2ccccc2)C(=O)CC1` (stereo not drawn): the Potency entry was “inactive”.
As to `CC1CCCC(NC(=O)c2cc(S(=O)(=O)N3CCCCC3)ccc2Cl)C1C` (stereo not drawn), the Potency entry is “inactive”.
For the molecule `COc1ccc(/C=C/C(=O)NC(=S)N2CCCC(C(N)=O)C2)cc1` (stereo not drawn), the Potency result was “inactive”.
In the case of `CCOc1ccc(CN2CCN(Cc3c[nH]c4ccccc34)CC2)cc1` it was 13 µM (active); in that of `CNC(=O)c1ccc(NC(=O)c2cccc(C(F)(F)F)c2)cc1`, “inactive”.
On to `CCC1=Nc2cc(C(=O)NCCN3CCCC3)ccc2Sc2ccc(C)cc21`, for which the Potency result is “inactive”.
In the case of `CCC(=O)Nc1ccc(S(=O)(=O)NCC2CCCO2)cc1` (stereo not drawn) it was “inactive”; in that of `CCOC(=O)[C@H]1[C@H]2COc3ccc(Cl)cc3[C@@H]2N2C(=O)c3cc(C)ccc3NC(=O)[C@@]12C`, “inactive”; in that of `COc1cc(C(=O)NCCOC(=O)c2cccc(N(C)C)c2)cc(OC)c1OC`, 11.6 µM (active).
Turning to `CCOC(=O)C1CCN(c2ncnc3c2oc2ccc(Br)cc23)CC1`, the Potency result was “inactive”.
Take `CCOC(=O)C1=C(C)N=c2s/c(=C\C(=O)OC)c(=O)n2C1c1ccc(OC)cc1` (stereo not drawn): the Potency result is “inactive”.
In the case of `N#C/C(=C(/O)COc1cccc2ccccc12)c1nc2ccccc2[nH]1` it was “inactive”; in that of `Cc1ccc2nc(NC(=O)C3CCN(S(=O)(=O)c4ccc5c(c4)oc(=O)n5C)CC3)sc2c1`, 10.3 µM (active); in that of `COc1ccc(/C(C)=N/Nc2cc(C(F)(F)F)ccc2Cl)c(OC)c1`, “inactive”.
In the case of `Cn1c(=O)c2c(nc(N/N=C/c3cccs3)n2Cc2ccc(Br)cc2)n(C)c1=O`, the Potency is 20.6 µM (active).
As for `CCCn1c(C2CCCN2c2nc(-c3ccc(C)cc3)cs2)nc2cc(Cl)c(N3CCCCC3)cc21` (stereo not drawn), the entry is “inactive”; as for `CCn1nc(C)c(CNC(=O)C2CCC(=O)N(Cc3cccc(F)c3)C2)c1C` (stereo not drawn), “inactive”.
As for `Cc1ccc(NC(=O)N2CCC(c3nc4c(nnn4Cc4c(F)cccc4Cl)c(=O)[nH]3)CC2)cc1`, the Potency was 18.4 µM (active).
As to `Cc1ccc(S(=O)(=O)NCC(=O)N2CCN(c3ccccn3)CC2)cc1`, the Potency entry is “inactive”.
With `OC(CN=c1sc2ccccc2n1CC(O)COc1ccccc1)COc1ccccc1` (stereo not drawn), the Potency was 20.6 µM (active).
In the case of `CC(C)(C)c1ccc(SCCc2ccncc2)cc1` it was “inactive”; in that of `Cc1nc(NC(=O)c2cccc(Cl)c2)sc1-c1csc(Nc2cccc(Cl)c2)n1`, “inactive”.
As for `CC(C)(C)OC(=O)C[C@@H]1C/C=C\C[C@@H](CC(=O)N[C@@H](CO)Cc2ccccc2)C(=O)N2CCC[C@H]2COC1=O`, the entry is “inactive”.
As for `COc1ccc(CCN2C(=O)C(C)=C(C)C2=O)cc1OC`, the entry is “inactive”.
With `COc1ccc(NC(=O)CCS(=O)(=O)c2cc3c(cc2Cl)NC(=O)CO3)cc1OC`, the Potency entry is “inactive”.
Regarding `CCCCC(=O)Nc1nc(C)c(-c2csc(Nc3ccc(Cl)cc3)n2)s1`, the Potency is 20.6 µM (active).
As for `COc1cccc(CNC(=O)COc2cc(O)c3c(c2)OC(C)(C)CC3=O)c1`, the entry is “inactive”; as for `Cc1ccc(Nc2nc(-c3sc(NC(=O)c4ccccc4)nc3C)cs2)cc1`, “inactive”; as for `COc1ccc(NS(=O)(=O)c2cc(NC(=O)/C=C/c3cc(OC)c(OC)c(OC)c3)ccc2N2CCCCC2)cc1`, “inactive”.
For `COc1ccc(C(=O)N2CCCCC2C(=O)Nc2ccc(-n3nc(C)cc3C)cc2)o1` (stereo not drawn), the Potency entry is “inactive”.
As to `O=S(=O)(Nc1cccc(-n2cnnn2)c1)c1cnc(Cl)c(Cl)c1`, the Potency entry is “inactive”.
For the molecule `O=c1[nH]c(NCCO)nnc1Cc1ccc(Cl)cc1`, the Potency entry was “inactive”.
Regarding `COc1ccc(NC(=O)c2cc3nc(-c4ccccc4)cc(C)n3n2)cc1OC`, the Potency is 10.3 µM (active).
Take `CCCCn1c(N)c(N(CC(C)C)C(=O)c2ccc(-n3c(C)ccc3C)cc2)c(=O)[nH]c1=O`: the Potency entry is “inactive”.
For `Cc1ccc(C)c(N2CCN(C(=O)CCCn3c(=O)c4cccn4c4cccnc43)CC2)c1`, the Potency was 18.3 µM (active).
Take `O=C(OCC(=O)N1CCCCCC1)c1ccc(Cl)nc1`: the Potency entry is “inactive”.
With `COc1ccc(-c2c(C)cc3oc(=O)cc(-c4ccccc4)c3c2C)cc1C=O`, the Potency is 25.9 µM (active).
As for `CCN(C(=O)CSc1nnnn1-c1ccc(OC)cc1)C1CCS(=O)(=O)C1` (stereo not drawn), the entry is “inactive”.
As for `Cc1ccccc1CNC(=O)CCC(=O)N1Cc2ccccc2Oc2ncccc21`, the entry is “inactive”.
In the case of `Cc1cccc(NC(=O)c2cccc(S(=O)(=O)N3CCCC3)c2)n1` it was “inactive”; in that of `COCCCNC(=O)CNC(=O)c1nn(-c2ccc(OC)cc2)c(=O)c2ccccc12`, “inactive”.
Take `CC(C)(C)CC(C)(C)NCC(O)COCCOc1ccc(Br)cc1` (stereo not drawn): the Potency was 23.1 µM (active).
As for `Cc1ccc(Cl)c(OCC(=O)N(C)CC(=O)Nc2ccc(N3CCOCC3)cc2)c1`, the entry is “inactive”.
As for `CCn1c(=O)c2ccccc2n(CC(=O)N2CCCc3ccccc32)c1=O`, the entry is “inactive”; as for `CC(C)(C)OC(=O)C[C@H]1C/C=C\C[C@@H](CC(=O)N[C@H](CO)Cc2ccccc2)C(=O)NC[C@@H](c2ccccc2)OC1=O`, “inactive”; as for `O=C(NCC1CCCO1)c1cc(-c2ccccc2)nc2ccccc12` (stereo not drawn), “inactive”.
In the case of `CCN(c1ccccc1)S(=O)(=O)c1cccc(C(=O)O)c1` it was “inactive”; in that of `Cc1ccc(S(=O)(=O)NCc2ccc(C(=O)NC3CCC(C)CC3)cc2)cc1` (stereo not drawn), “inactive”.
As for `COc1ccc2oc(=O)cc(-c3cc4ccccc4o3)c2c1`, the Potency result was “inactive”.
Take `CC(=O)c1ccc(N2CCN(C(=O)CCc3ccccc3)CC2)cc1`: the Potency result was “inactive”.
In the case of `Nc1cc(N)nc(SCC(=O)Nc2cccc(S(=O)(=O)N3CCCCC3)c2)n1` it was “inactive”; in that of `O=C1/C(=C\c2cccnc2)CN(Cc2ccccc2)C/C1=C\c1cccnc1`, 3.66 µM (active); in that of `CC(C)c1ccc(Cc2nnc(NCCCO)[nH]c2=O)cc1`, “inactive”.
As for `CCOc1ccccc1NC(=O)c1cc(S(=O)(=O)N2CCC3(CC2)OCCO3)ccc1F`, the entry is “inactive”.
